Bioassay records: PubChem BioAssay, several laboratories
PAFAH2 inh: PAFAH2 enzyme inhibitors, primary screen, biochemical, fluorescence polarization, human; Platelet-activating factor acetylhydrolase 2, cytoplasmic (Homo sapiens), Q99487; recombinant PAFAH2, FP-rhodamine activity probe; inhibition, % at 3.39 µM; hit rate 0.99% among 340,000;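 active means inhibition above the mean over all tested compounds plus 3 SD, cut at about 30% in these data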;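 further: inhibitors block probe labeling of enzyme so polarization drops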
Pemphigus Ab inh: inhibitors of pemphigus antibody binding to DSG3, primary screen, biochemical, bead-based, flow cytometry, scFv-GFP; Desmoglein-3 (Homo sapiens), P32926; AID 588358, 2011; DSG3-coupled beads, scFv-anti-DSG3-GFP binding; active compounds read low; hit rate 0.48% among 310,000; binding (percent of control), % at 10 µM;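 active means binding more than 3 SD below its plate's average and above zero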;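 further: hits lower antibody fragment binding to DSG3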
PfM18AAP inh: PfM18AAP inhibitors, malaria aminopeptidase, primary screen, biochemical, QFRET, recombinant enzyme. M18 aspartyl aminopeptidase (Plasmodium falciparum 3D7). hit rate 1.2% among 290,000. H-Glu-NHMec fluorogenic cleavage. inhibition, % at 7.35 µM;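 active means inhibition above the campaign mean inhibition over all tested compounds plus 3 SD, cut at about 28% in these data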
PAFAH1B3 inh: PAFAH1B3 enzyme inhibitors, primary screen, biochemical, fluorescence polarization, human. inhibition, % at 3.39 µM. hit rate 0.28% among 340,000. Platelet-activating factor acetylhydrolase IB subunit alpha1 (Homo sapiens), Q15102. AID 492972, 2010. recombinant PAFAH1B3, FP-rhodamine probe;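 active means inhibition above the screen-wide average of all tested compounds plus 3 SD, cut at about 25% in these data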
Target sequence (Q15102 whole entry, looked up): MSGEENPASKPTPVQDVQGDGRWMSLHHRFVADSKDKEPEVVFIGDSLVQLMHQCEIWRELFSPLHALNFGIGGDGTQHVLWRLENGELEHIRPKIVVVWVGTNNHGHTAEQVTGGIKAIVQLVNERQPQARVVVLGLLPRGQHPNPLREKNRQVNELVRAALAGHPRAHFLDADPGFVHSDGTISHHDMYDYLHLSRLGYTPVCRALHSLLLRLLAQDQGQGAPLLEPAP
PAFAH1B2 inh: PAFAH1B2 enzyme inhibitors, primary screen, biochemical, fluorescence polarization, human; inhibition, % at 3.39 µM; recombinant PAFAH1B2, FP-rhodamine activity probe; hit rate 1.2% among 340,000; Platelet-activating factor acetylhydrolase IB subunit alpha2 (Homo sapiens), P68402; AID 492953, 2010;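 active means inhibition above the mean of all tested compounds plus 3 SD, cut at about 24% in these data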
Target sequence (P68402 whole entry, looked up): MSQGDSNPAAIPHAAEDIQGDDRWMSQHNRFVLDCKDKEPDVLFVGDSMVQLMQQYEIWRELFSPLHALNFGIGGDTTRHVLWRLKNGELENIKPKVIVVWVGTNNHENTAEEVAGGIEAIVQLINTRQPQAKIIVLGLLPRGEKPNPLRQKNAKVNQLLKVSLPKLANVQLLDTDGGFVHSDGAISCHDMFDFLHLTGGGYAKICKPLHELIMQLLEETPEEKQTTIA
pPAFAH inh: pPAFAH enzyme inhibitors, primary screen, biochemical, fluorescence polarization, human; hit rate 1.5% among 330,000; inhibition, % at 3.39 µM; AID 463082, 2010; Platelet-activating factor acetylhydrolase (Homo sapiens), Q13093; recombinant pPAFAH, FP-rhodamine probe fluorescence polarization;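 active means inhibition above the mean inhibition across the screen plus 3 SD, cut at about 25% in these data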;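 further: inhibitors block binding of the rhodamine activity-based probe so polarization drops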
PAFAH2 confirm: PAFAH2 enzyme inhibitors, confirmation, biochemical, fluorescence polarization, human | shares compounds with PAFAH2 inh | recombinant PAFAH2, FP-rhodamine activity probe | inhibition, % at 3.39 µM | hit rate 65% among 2,300;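 active means mean inhibition over three repeats above a set limit taken from the earlier primary screen, cut at about 30% in these data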;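 further: inhibitor blocks binding of rhodamine activity probe so polarization falls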
Large screens that a line does not name were inactive (follow-up assays come after a bar, where shown). Sampled rows, rich in hits. Any-hit rate of the full collection: about 3.8%.

Cc1ccc(S(=O)(=O)N2CCOCC2)cc1NC(=O)COC(=O)/C=C/c1ccc(F)cc1	PAFAH2 inh 52.6 (no result: Pemphigus Ab inh, PfM18AAP inh) | PAFAH2 confirm 47.2
Nc1cc(N)cc(C(=O)OCC(=O)Nc2cc(S(=O)(=O)N3CCCCC3)ccc2Cl)c1	PAFAH2 inh 31.0 (no result: Pemphigus Ab inh) | PAFAH2 confirm inactive
CCn1c(CNC(=O)c2ccccc2F)nnc1SCC(=O)NC1CCCCC1	none
CCOC(=O)c1c(N)sc(C(O)(C(F)(F)F)C(F)(F)F)c1-c1ccccc1	none
OCC[C@H]1C[C@@H](O)[C@H](O)[C@@]2(CCCCO2)O1	none (no result: PfM18AAP inh)
COc1ccc(C(=O)O/N=C(\N)Cc2ccc(Cl)cc2)cc1OC	PAFAH2 inh 74.3 | PAFAH2 confirm 78.3
CC(=O)NCC1(c2ccccc2)CCN(CCCC(=O)c2ccc(F)cc2)CC1	none (no result: PAFAH2 inh, PfM18AAP inh, PAFAH1B3 inh, PAFAH1B2 inh, pPAFAH inh)
O=Cc1ccc(OC(=O)CCCCC(=O)Oc2ccc(C=O)cc2)cc1	PAFAH2 inh 34 | PAFAH2 confirm inactive
Cc1cc(C(=O)COC(=O)c2ccc(O)cc2)c(C)n1-c1ccccc1F	PAFAH2 inh 39 | PAFAH2 confirm inactive
CC1CCN(C(=O)COC(=O)/C=C/c2ccc(Br)o2)CC1	PAFAH2 inh 30 (no result: PfM18AAP inh) | PAFAH2 confirm inactive
O=C(COC(=O)C12CC3CC(CC(O)(C3)C1)C2)Nc1ccc(Br)cc1F	PAFAH2 inh 30 (no result: PfM18AAP inh) | PAFAH2 confirm inactive
Cc1nn(C(=O)c2ccco2)c(C)c1Sc1ccc(Cl)cc1	none
Cc1ccccc1/C=N\NC(=O)c1ccccc1-n1cccc1	none
CCCCNC(=O)c1ccccc1SCC(=O)NC1CCCCCCC1	PAFAH2 inh 36 (no result: Pemphigus Ab inh, PfM18AAP inh) | PAFAH2 confirm inactive
O=C(COC(=O)c1ccc(O)cc1)Nc1cccc(S(=O)(=O)N2CCCCC2)c1	PAFAH2 inh 52 | PAFAH2 confirm 55
Cc1cccc(C(=O)NNC(=O)c2ccccc2O)c1	PAFAH2 inh 35 | PAFAH2 confirm inactive
COc1ccc(N2CCN(C(=O)COc3ccc(S(=O)(=O)N4CCOCC4)cc3C)CC2)cc1	none
CC(=O)Nc1ccc(NC(=O)C2CCN(C(=O)NC3CCCCC3)CC2)cc1	none
O=C(CN1CCN(S(=O)(=O)c2ccc(Br)s2)CC1)N1CCCCC1	none (no result: PfM18AAP inh)
CCOC(=O)C1CCN(S(=O)(=O)c2cc(C(=O)N3CCCCC3)ccc2OC)CC1	none
COc1ccc(/C=C/C(=O)OCC(=O)NCCc2ccccc2)c(OC)c1	PAFAH2 inh 76 (no result: PfM18AAP inh) | PAFAH2 confirm 60
CC1=NN2C(=N)/C(=C\c3ccc(SCc4ccccc4)o3)C(=O)N=C2S1	PAFAH2 inh 32.4 | PAFAH2 confirm 32.9
Cc1ccccc1N1CCN(C2=NC(=O)/C(=C\c3cccs3)S2)CC1	PAFAH2 inh 41 | PAFAH2 confirm 31
O=C(COC(=O)c1cccc(S(=O)(=O)N2CCCCC2)c1)NC1CCCCC1	PAFAH2 inh 77 (no result: PfM18AAP inh) | PAFAH2 confirm 76
FC(F)(F)c1cccc(NC(=S)NNC(=S)Nc2cccc(C(F)(F)F)c2)c1	none (no result: PAFAH2 inh, Pemphigus Ab inh, PAFAH1B3 inh, PAFAH1B2 inh)
COc1ccc(OC)c(/C=C/C(=O)OCC(=O)NCc2ccco2)c1	PAFAH2 inh 40 (no result: PfM18AAP inh) | PAFAH2 confirm inactive
CCc1ccc(C(=O)OCC(=O)N2CCCCCC2)cc1	PAFAH2 inh 38 (no result: PfM18AAP inh) | PAFAH2 confirm inactive
O=C(OCc1nnc(-c2ccccc2Br)o1)c1ccco1	PAFAH2 inh 53.0 (no result: PfM18AAP inh) | PAFAH2 confirm 49.6
O=C(O)COc1ccccc1/C=C1\SC(=S)N(/N=C/c2ccccc2O)C1=O	PAFAH2 inh 42, PfM18AAP inh 33 | PAFAH2 confirm 32
Cc1c(Cl)cccc1NC(=O)COC(=O)C12CC3CC(CC(O)(C3)C1)C2	PAFAH2 inh 43 (no result: PfM18AAP inh) | PAFAH2 confirm inactive
O=C1C(=O)N(c2nccs2)C(c2ccccc2F)/C1=C(\O)c1ccc2c(c1)OCCO2 (configuration not stated)	none
COC(=O)c1ccc(NC(=O)c2cn(-c3ccccc3)nc2-c2ccncc2)cc1	none
Cc1cc(C(=O)COC(=O)C2=NN(c3ccccc3)C(=O)CC2)c(C)n1CC(F)(F)F	none
O=C(O/N=C1\CCCc2ccccc21)c1cccs1	PAFAH2 inh 42 | PAFAH2 confirm inactive
O=C(CNC(=O)C12CC3CC(CC(C3)C1)C2)N1CCN(S(=O)(=O)/C=C/c2ccccc2)CC1	PAFAH2 inh 35.3 | PAFAH2 confirm inactive
O=C(COC(=O)c1ccco1)Nc1cccc(S(=O)(=O)N2CCCCC2)c1	PAFAH2 inh 49 (no result: Pemphigus Ab inh, PfM18AAP inh) | PAFAH2 confirm 41
CCN(CC)S(=O)(=O)c1ccc(O)c(NC(=O)CN2CCc3ccccc3C2)c1	PAFAH2 inh 56 | PAFAH2 confirm 56
Cc1cc(=O)oc2c(CN3CCCC3)c(O)c(Cl)cc12	none
O=[N+]([O-])c1ccc(SCCc2ccncc2)cc1	PAFAH2 inh 34 | PAFAH2 confirm inactive
Cc1ccc(S(=O)(=O)NC2=NCN(C(C)C)CN2)cc1	none
CN(C)S(=O)(=O)c1cccc(C(=O)OCC(=O)Nc2ccccc2OC(F)F)c1	PAFAH2 inh 33.0 | PAFAH2 confirm inactive
CCCCN(C(=O)Cc1coc2cc(C)c(C)cc12)c1c(N)n(Cc2ccccc2)c(=O)[nH]c1=O	none (no result: PfM18AAP inh)
O=C(c1cnc(Cl)c(Cl)c1)N1CCN(S(=O)(=O)c2cccs2)CC1	none (no result: PAFAH2 inh, PfM18AAP inh, PAFAH1B3 inh, PAFAH1B2 inh, pPAFAH inh)
Cc1ccc(C(=O)N/N=C/c2ccc(-c3cccc(Cl)c3)o2)cn1	none
CC(c1ccco1)N(C(=O)c1ccccc1NS(=O)(=O)c1cc([N+](=O)[O-])ccc1Cl)c1ccccn1 (configuration not stated)	PAFAH2 inh 63 | PAFAH2 confirm 71
COCCOC1CCN(Cc2cn(Cc3ccccc3)nc2-c2cc3ccccc3o2)CC1	none
O=C(COC(=O)c1ccc(Cl)c(S(=O)(=O)N2CCCC2)c1)NC1CCCCC1	PAFAH2 inh 36 | PAFAH2 confirm inactive
CCOc1ccc(S(=O)(=O)/N=C(/Nc2ccc(S(N)(=O)=O)cc2)c2ccccc2)cc1	PAFAH2 inh 44.5 (no result: Pemphigus Ab inh, PfM18AAP inh) | PAFAH2 confirm inactive
COc1ccccc1-c1ccc([C@@H]2C[C@H]3[C@H](CON3C)CN2C(=O)c2ccc(-c3ccccc3)cc2)cc1	none (no result: PAFAH2 inh, PfM18AAP inh, PAFAH1B3 inh, PAFAH1B2 inh, pPAFAH inh)
